Source: PubChem BioAssay (NCATS)
Results filed as inconclusive are left out. Active and inactive are the calls of the source. Unless noted, calls come from the whole dose curve; as a rule, active = well fitted curve in either direction with a large enough effect (not every such curve was filed as active); inconclusive = small, poorly fitted or top-dose-only effect, or another doubt; inactive = flat fitted curve, though single readings scatter.

How the values were obtained:
[1] = target: Lysosomal acid glucosylceramidase (Homo sapiens) (UniProt P04062); assay: Glucocerebrosidase-p2 (AID 348; in the data active = potency below about 10 µM; note: potency is the fitted concentration of half-maximal effect); settings: purified GBA, blue fluorogenic substrate, 40 min
Method in brief: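 Normal human glucocerebrosidase (0.2 nM) with blue fluorogenic substrate (80 uM final) in citrate/phosphate pH 5.9 with 10mM sodium taurocholate, 0.01% tween-20; 40 min RT, NaOH/glycine stop; fluorescence Ex 365/Em 440; AC50 from a titration from 0.6 nM upwards.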

[2] = AP1 Signaling Pathway (AID 357); settings: ME-180 AP-1-bla reporter, EGF-induced, beta-lactamase ratio, 5 h; at 7.69 µM (top of the series) unless noted;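 note: ME-180 reporter cells stimulated with EGF at its EC50 level; % is set by controls: 0 for no effect and ±100 for the full control effect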
Method in brief: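 Read-out was the 460nm/530nm emission ratio (excitation 405nm) after CCF4 loading for 2.5 hours at room temperature. Cells carried an AP-1-driven beta-lactamase reporter, were stimulated with EC50 EGF plus compound for 5 hours, and AC50 values came from titrations.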

[3] = target: Cytochrome P450 1A2 (Homo sapiens) (UniProt P05177); assay: p450-cyp1a2 (AID 410; calls by dose curve; note: potency is the fitted concentration of half-maximal effect;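 for activity change, negative = inhibition: -100% = full effect of reference inhibitor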); settings: recombinant CYP1A2, luciferin-ME demethylation, luminescence; series mostly up to 57 µM
Method in brief: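 O-Demethylation of luciferin 6' methyl ether by human CYP1A2 is monitored as luciferase luminescence. Substrate sits at Km (100uM); enzyme is 20nM. Values are scaled to 57 uM furafylline as maximal inhibition.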

[4] = NFAT Signaling Pathway (AID 444); settings: Jurkat NFAT-bla M1, carbachol, beta-lactamase ratio, 5 h; at 7.69 µM (top of the series) unless noted;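 note: carbachol stimulus at about its EC50 of 1 µM final; % is set by controls: 0 for no effect and ±100 for the full control effect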
Method in brief: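 Read-out: CCF4 FRET ratio (460 nm/530 nm) after 1 h RT dye loading, used for %activity and AC50 from titration series. Cells: Jurkat NFAT-β-lactamase/M1 line, treated with compound plus 1 uM carbachol for 5 h, 37 °C.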

[5] = Stat Signaling Pathway (AID 446); settings: ME-180 (cervical carcinoma) SIE beta-lactamase reporter, IL-6 stimulated, 5 h; at 7.69 µM (top of the series) unless noted;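 note: ME-180 cervical cancer cells given 40 pM IL-6 alongside compound; SIE-controlled beta-lactamase reporter measured as 460/530 nm FRET emission ratio; % is set by controls: 0 for no effect and ±100 for the full control effect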
Method in brief: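 Overnight-plated ME-180 cells bearing a STAT Inducible Element beta-lactamase reporter; 5 h co-exposure to compound and 40 pM IL-6; values normalized to 300 pM IL-6 and 125 nM JAK inhibitor controls.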

[6] = target: Glucocorticoid receptor (Homo sapiens) (UniProt P04150); assay: GR-GFP Redistribution (AID 450;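 active = compounds whose dose series gives a full or clear partial fitted curve of increased nuclear translocation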; note: potency is the fitted concentration of half-maximal effect); settings: U2OS GR-GFP nuclear translocation, laser cytometry, 2 h
[7] = target: Glucocorticoid receptor (Homo sapiens) (UniProt P04150); assay: GR-EFC Redistribution (AID 451; calls by dose curve; note: potency is the fitted concentration of half-maximal effect); settings: CHO-K1 GR-EFC translocation, beta-gal luminescence, 2 h
Method in brief: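 Translocation of GR-ED fusion to nuclear EA restores b-gal, read by luminescence after 1 h room-temperature detection. Engineered CHO-K1 biosensor cells, 1,000/well, exposed 2 h at 37 C to titrations up to 46 uM final.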

[8] = target: Mitogen-activated protein kinase 10 (Mus musculus) (UniProt Q61831); assay: JNK3 AlphaScreen Assay (AID 530); settings: JNK3 lysate, c-Jun phosphorylation; series mostly up to 57.1 µM;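 note: kinase came from lysate of stimulated human HepG2 cells; signal reports phosphorylation of biotinylated GST-cJun 1-79 at Ser73 with 10 µM ATP; % is set by controls: 0 for no effect and ±100 for the full control effect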
Method in brief: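 qHTS titrations with 15 min compound pre-incubation before adding ATP (10 uM final). Read-out: AlphaScreen of Ser73-phosphorylated biotin-GST-cJun using HepG2 lysate JNK3 activated by IL-1β and TNFα.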

[9] = qHTS Assay for Lipid Storage Modulators (AID 1519; calls by dose curve); settings: Drosophila S3 cells, BODIPY lipid droplet/cell ratio, laser cytometry, cells loaded with oleic acid; for activity change, negative = inhibition: at 57.5 µM (top of the series)
Method in brief: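 Cells seeded at 5,000 per well were treated with compounds over a concentration series and loaded with oleic acid (400 uM, as added). Lipid droplet fluorescence (488 nm excitation, 500-530 nm channel) was read by laser-scanning cytometry and normalized to 20 uM Triacsin C.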

[10] = Primary qHTS for small molecule stabilizers of the endoplasmic reticulum resident proteome: Secreted ER Calcium Modulated Protein (SERCaMP) assay (AID 1508630; active = well fitted curve in the direction sought with a large enough effect; an effect the other way counts as inactive or inconclusive; note: % is set by controls: 0 for no effect and ±100 for the full control effect); settings: SH-SY5Y GLuc-SERCaMP (Gaussia luciferase released on ER calcium loss) secretion, thapsigargin, luminescence; series mostly up to 38.4 µM
Method in brief: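 The SH-SY5Y reporter protocol was run at 3 concentrations up to 38.3 uM (primary) or 11 concentrations (follow-up): 16 h compound, 100 nM thapsigargin for 4 h, then extracellular luciferase luminescence.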

[11] = target: 3',5'-cyclic-AMP phosphodiesterase 4B (Homo sapiens) (UniProt Q07343); assay: qHTS Assay for Inhibitors of PDE-IV (AID 607; active = well fitted activation curve with a large enough effect in the main read-out, with a control signal flat, not every such curve was filed as active; note: % of control where 0% means no effect); settings: HEK293 ACTOne CNG channel cells, membrane potential fluorescence; series mostly up to 22.9 µM
Method in brief: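 Live HEK293 cells with a modified cyclic nucleotide-gated (CNG) channel report intracellular cAMP via membrane-potential dye fluorescence (ex 535/em 590 nm). Endogenous PDE-IV was targeted. Compounds were tested at up to 22.9 uM final; RO 20-1724 100 uM served as control.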

[12] = target: Cytochrome P450 2C9 (Homo sapiens) (UniProt P11712); assay: qHTS Assay for Inhibitors and Substrates of Cytochrome P450 2C9 (AID 883; active = well fitted curve in the direction sought with a large enough effect; an effect the other way counts as inactive or inconclusive; note: % is set by controls: 0 for no effect and ±100 for the full control effect; nearly all actives have a fitted effect of over 60% in size); settings: recombinant CYP2C9, luciferin-H luminescence, 60 min; series mostly up to 57.1 µM
Method in brief: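 Turnover of Luciferin-H (100uM, KM) by 10nM human CYP2C9 was measured over 60 min at 37C with NADPH regeneration; inhibitors and some substrates reduce luminescence. Data normalized to sulphaphenazole 57uM.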

[13] = target: Cytochrome P450 3A4 (Homo sapiens) (UniProt P08684); assay: qHTS Assay for Inhibitors and Substrates of Cytochrome P450 3A4 (AID 884; active = well fitted curve in the direction sought with a large enough effect; an effect the other way counts as inactive or inconclusive; note: potency is the fitted concentration of half-maximal effect; nearly all actives have a fitted effect of over 50% in size); settings: recombinant CYP3A4, Luciferin-PPXE luminescence; series mostly up to 57.1 µM
Method in brief: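 Luminescent readout of luciferin produced by CYP3A4 (20 nM) dealkylation of Luciferin-PPXE, 25 uM (its KM). NADPH-driven reaction ran 60 min at RT after 10 min compound preincubation; data scaled to 57 uM ketoconazole as 100% inhibition.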

[14] = target: Cytochrome P450 3A4 (Homo sapiens) (UniProt P08684); assay: qHTS Assay for Activators of Cytochrome P450 3A4 (AID 885; active = well fitted curve in the direction sought with a large enough effect; an effect the other way counts as inactive or inconclusive; note: nearly all actives have a fitted effect of over 65% in size); settings: recombinant CYP3A4, Luciferin-PPXE luminescence, 60 min; series mostly up to 57.1 µM
Method in brief: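 Using 20nM recombinant human CYP3A4 in potassium phosphate (200mM), substrate Luciferin-PPXE at 25uM, luminescent luciferin detection followed a 60-min RT NADPH reaction; data scaled to 57 uM ketoconazole.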

[15] = target: Cytochrome P450 2C19 (Homo sapiens) (UniProt P33261); assay: qHTS Assay for Inhibitors and Substrates of Cytochrome P450 2C19 (AID 899; active = well fitted curve in the direction sought with a large enough effect; an effect the other way counts as inactive or inconclusive; note: potency is the fitted concentration of half-maximal effect; nearly all actives have a fitted effect of over 60% in size); settings: recombinant CYP2C19, luciferin-H EGE luminescence; series mostly up to 57.1 µM
Method in brief: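 Reactions contain 5nM enzyme, 10uM Luciferin-H EGE (KM) and 50mM KPO4; compound preincubates 10 min at 37C, NADPH regeneration starts turnover for 60 min. Luminescence after detection reagent gives activity.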

[16] = Confirmation and Secondary Assay for Modulators of Hemoglobin Beta Chain Splicing at IVS2 654 locus (AID 910; active = well fitted curve in the direction sought with a large enough effect; an effect the other way counts as inactive or inconclusive;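 note: HeLa cells stably carrying EGFP split by mutant beta-globin IVS2-654 intron; per-well total GFP intensity by laser scanning cytometry after 2-day treatment; % of control where 0% means no effect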); settings: HeLa EGFP-654 splicing reporter, GFP fluorescence, 48 h; series mostly up to 38.3 µM
Method in brief: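 Readout: per-well total peak green fluorescence (488 nm ex, 500–520 nm em) from objects 5–250 µm, reflecting correct splicing of an EGFP-654 reporter. Compounds were applied for 2 days at 37 °C to overnight-plated HeLa EGFP-654 cells; controls were DMSO and 500 nM IVS2-654 PNA.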

[17] = Confirmation and Secondary Assay for Modulators of Hemoglobin Beta Chain Splicing at IVS2 705 locus (AID 930; active = well fitted curve in the direction sought with a large enough effect; an effect the other way counts as inactive or inconclusive;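 note: HeLa cells stably expressing the EGFP-705 splicing reporter; GFP fluorescence per well restored by corrected splicing of the IVS2-705 intron in EGFP; % of control where 0% means no effect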); settings: HeLa EGFP-705 splicing reporter, GFP fluorescence, 48 h; series mostly up to 38.3 µM
Method in brief: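 Per-well GFP, captured at 1 x 8 µm resolution with 488 nm excitation, served as the read-out for HeLa EGFP-705 cells incubated 2 days with test compound versus DMSO.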

[18] = target: Ubiquitin carboxyl-terminal hydrolase 1 (Homo sapiens) (UniProt O94782); assay: Inhibitors of USP1/UAF1: Pilot qHTS (AID 504865; active = well fitted curve in the direction sought with a large enough effect; an effect the other way counts as inactive or inconclusive;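 note: rhodamine fluorescence freed from ubiquitin-rhodamine substrate followed over time; top concentration of the series differs between compounds; % is set by controls: 0 for no effect and ±100 for the full control effect; nearly all actives have a fitted effect of over 35% in size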); settings: purified USP1/UAF1, Ub-rhodamine cleavage fluorescence; series mostly up to 54.9 µM
Method in brief: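 In 50mM HEPES pH 7.8 containing 0.5mM EDTA, 1mM TCEP, 0.1 mg/ml BSA and 0.01% Tween-20, 1nM USP1/UAF1 is exposed to compound for 15 min, then Ub-Rho (150nM final) is added and fluorescence is read over time.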

[19] = measured here: cell count channel max response
[20] = measured here: lipid channel max response

Sequence of Cytochrome P450 3A4 (Homo sapiens) (P08684 whole entry, looked up): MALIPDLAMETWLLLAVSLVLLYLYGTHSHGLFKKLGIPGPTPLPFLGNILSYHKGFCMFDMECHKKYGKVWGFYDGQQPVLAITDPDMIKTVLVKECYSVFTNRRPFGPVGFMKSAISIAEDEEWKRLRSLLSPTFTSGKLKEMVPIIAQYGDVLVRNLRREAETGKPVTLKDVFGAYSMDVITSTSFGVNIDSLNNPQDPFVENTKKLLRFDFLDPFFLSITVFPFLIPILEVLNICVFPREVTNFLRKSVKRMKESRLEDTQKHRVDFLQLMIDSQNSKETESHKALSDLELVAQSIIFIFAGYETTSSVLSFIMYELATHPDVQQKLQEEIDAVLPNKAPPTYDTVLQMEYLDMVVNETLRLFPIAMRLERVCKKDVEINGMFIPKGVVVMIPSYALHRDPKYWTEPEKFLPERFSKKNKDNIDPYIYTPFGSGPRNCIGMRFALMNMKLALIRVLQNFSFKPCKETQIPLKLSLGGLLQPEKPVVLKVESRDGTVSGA
Sequence of Glucocorticoid receptor (Homo sapiens) (P04150 whole entry, looked up, the tested form may be a part): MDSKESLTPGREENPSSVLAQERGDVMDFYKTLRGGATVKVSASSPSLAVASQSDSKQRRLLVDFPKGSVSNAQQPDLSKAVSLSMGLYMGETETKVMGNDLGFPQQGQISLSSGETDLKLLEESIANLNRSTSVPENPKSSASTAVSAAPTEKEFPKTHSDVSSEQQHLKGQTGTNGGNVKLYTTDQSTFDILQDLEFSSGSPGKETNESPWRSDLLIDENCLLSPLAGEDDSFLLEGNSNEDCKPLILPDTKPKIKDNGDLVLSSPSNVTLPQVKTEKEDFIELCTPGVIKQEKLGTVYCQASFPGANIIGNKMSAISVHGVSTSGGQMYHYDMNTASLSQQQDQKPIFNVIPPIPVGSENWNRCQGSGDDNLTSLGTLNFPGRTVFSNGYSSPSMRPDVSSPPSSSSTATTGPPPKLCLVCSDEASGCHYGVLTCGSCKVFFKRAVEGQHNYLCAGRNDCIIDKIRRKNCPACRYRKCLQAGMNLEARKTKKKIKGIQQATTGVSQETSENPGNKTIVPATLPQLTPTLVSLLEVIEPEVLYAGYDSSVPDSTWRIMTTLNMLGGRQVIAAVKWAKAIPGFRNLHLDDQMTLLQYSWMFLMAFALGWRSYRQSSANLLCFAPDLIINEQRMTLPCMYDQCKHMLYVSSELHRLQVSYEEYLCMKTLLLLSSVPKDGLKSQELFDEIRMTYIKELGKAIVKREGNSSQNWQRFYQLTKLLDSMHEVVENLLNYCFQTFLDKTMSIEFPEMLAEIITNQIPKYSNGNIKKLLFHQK
Sequence of Lysosomal acid glucosylceramidase (Homo sapiens) (P04062 whole entry, looked up): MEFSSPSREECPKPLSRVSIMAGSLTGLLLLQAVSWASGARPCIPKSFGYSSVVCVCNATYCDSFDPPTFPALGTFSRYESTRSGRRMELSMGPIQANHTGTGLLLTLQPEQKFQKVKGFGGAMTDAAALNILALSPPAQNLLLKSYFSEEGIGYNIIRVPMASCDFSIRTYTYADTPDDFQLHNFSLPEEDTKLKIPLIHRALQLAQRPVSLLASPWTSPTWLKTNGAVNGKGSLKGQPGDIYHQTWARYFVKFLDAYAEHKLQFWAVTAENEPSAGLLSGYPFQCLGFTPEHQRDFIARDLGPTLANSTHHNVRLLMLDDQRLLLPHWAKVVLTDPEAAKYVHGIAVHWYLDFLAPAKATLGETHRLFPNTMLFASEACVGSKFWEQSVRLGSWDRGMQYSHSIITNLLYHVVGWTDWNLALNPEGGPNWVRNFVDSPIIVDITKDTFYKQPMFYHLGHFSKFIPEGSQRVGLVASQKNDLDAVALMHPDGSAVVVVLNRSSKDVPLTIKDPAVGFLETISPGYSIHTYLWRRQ
Sequence of 3',5'-cyclic-AMP phosphodiesterase 4B (Homo sapiens) (Q07343 whole entry, looked up): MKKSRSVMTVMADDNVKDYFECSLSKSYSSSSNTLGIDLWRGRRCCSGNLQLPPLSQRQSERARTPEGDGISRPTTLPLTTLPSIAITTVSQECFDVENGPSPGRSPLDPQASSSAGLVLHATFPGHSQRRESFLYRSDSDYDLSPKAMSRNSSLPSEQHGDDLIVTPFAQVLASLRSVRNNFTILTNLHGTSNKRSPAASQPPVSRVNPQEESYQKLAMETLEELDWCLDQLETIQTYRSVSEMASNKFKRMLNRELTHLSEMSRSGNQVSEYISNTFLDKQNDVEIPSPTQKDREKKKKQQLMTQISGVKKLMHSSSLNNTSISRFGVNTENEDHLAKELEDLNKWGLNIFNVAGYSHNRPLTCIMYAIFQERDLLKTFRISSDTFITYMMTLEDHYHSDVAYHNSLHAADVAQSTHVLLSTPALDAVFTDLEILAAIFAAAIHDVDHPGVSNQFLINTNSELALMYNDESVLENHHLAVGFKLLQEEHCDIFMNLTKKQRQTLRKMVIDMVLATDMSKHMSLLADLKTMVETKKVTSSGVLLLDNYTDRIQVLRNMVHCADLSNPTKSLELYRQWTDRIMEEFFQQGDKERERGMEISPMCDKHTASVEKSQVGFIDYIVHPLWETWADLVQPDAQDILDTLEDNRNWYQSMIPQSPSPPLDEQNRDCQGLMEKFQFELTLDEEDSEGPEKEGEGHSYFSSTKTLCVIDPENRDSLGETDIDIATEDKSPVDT
Sequence of Cytochrome P450 1A2 (Homo sapiens) (P05177 whole entry, looked up): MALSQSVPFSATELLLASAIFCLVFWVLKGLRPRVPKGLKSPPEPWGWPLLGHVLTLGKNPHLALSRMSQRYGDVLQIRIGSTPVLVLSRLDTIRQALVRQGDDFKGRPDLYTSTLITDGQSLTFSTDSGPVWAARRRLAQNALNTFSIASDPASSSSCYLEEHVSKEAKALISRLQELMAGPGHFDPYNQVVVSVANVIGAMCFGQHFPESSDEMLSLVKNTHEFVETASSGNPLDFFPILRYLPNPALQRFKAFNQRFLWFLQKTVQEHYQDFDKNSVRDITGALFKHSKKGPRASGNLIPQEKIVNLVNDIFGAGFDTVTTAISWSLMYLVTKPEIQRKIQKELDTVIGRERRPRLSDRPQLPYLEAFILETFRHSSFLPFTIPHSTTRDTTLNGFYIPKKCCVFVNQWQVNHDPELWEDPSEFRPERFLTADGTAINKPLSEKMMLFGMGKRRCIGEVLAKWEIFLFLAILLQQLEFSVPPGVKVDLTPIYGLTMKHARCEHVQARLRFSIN
Sequence of Cytochrome P450 2C19 (Homo sapiens) (P33261 whole entry, looked up): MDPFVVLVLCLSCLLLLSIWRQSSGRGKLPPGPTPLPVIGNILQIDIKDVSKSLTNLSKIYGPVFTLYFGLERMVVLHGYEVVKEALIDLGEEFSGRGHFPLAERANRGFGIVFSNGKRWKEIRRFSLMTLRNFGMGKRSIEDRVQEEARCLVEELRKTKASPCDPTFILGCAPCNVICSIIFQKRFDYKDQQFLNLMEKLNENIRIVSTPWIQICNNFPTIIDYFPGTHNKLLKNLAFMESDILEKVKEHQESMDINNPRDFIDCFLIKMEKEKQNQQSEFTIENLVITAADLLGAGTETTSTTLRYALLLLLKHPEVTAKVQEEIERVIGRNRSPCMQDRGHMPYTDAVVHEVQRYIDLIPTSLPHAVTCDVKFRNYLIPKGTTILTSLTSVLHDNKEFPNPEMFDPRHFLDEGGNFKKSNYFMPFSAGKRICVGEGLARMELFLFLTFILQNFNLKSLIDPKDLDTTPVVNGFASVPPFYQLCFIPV
Sequence of Cytochrome P450 2C9 (Homo sapiens) (P11712 whole entry, looked up): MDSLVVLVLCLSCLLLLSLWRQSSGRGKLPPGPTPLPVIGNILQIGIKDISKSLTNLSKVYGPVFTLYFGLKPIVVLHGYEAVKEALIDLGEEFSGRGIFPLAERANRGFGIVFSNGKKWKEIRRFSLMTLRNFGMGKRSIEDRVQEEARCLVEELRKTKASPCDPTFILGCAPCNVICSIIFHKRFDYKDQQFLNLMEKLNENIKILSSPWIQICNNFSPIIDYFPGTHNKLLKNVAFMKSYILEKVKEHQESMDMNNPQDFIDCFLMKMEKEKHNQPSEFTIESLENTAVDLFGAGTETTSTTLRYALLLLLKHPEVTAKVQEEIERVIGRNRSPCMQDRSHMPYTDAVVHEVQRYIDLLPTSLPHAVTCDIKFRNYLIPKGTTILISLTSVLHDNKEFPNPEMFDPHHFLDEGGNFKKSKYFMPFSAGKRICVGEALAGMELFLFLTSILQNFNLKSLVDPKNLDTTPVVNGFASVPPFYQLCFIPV
Sequence of Ubiquitin carboxyl-terminal hydrolase 1 (Homo sapiens) (O94782 whole entry, looked up): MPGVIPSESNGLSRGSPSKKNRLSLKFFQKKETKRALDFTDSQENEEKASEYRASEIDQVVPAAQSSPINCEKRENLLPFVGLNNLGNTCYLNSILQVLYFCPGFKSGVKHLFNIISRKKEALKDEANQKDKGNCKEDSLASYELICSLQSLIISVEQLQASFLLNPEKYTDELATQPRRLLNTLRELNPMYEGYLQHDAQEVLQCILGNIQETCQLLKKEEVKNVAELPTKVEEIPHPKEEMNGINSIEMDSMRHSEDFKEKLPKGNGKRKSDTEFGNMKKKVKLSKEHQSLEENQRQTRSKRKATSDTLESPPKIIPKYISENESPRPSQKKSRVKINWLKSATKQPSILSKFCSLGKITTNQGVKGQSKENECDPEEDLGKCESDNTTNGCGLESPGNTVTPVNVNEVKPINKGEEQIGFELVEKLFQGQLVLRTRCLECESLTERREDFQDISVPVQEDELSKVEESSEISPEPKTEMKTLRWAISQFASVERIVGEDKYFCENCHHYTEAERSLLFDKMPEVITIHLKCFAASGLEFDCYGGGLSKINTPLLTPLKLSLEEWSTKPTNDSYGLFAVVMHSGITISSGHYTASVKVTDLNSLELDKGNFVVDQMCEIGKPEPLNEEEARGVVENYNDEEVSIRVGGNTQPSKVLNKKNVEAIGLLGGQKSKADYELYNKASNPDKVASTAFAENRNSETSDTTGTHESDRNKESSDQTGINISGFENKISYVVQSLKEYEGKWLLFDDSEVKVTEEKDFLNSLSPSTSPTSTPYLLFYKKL

Structure (SMILES) | Potency [1] | activity change, negative = inhibition [2] | Potency [3] | activity change, negative = inhibition [4] | activity, negative = inhibition [5] | Potency [6] | Potency [7] | outcome [8] | activity change, negative = inhibition [9] | max response [9, 19] | max response [9, 20] | Potency [10] | Potency [11] | Potency [12] | Potency [13] | Potency [14] | Potency [15] | outcome [16] | outcome [17] | Potency [18]
c1ccc2c(NC3CCNCC3)nc(-c3ccoc3)nc2c1 | > 11.4 µM (inactive) | 8.91% (inactive) | 15.8 µM (active) | 5.13% (inactive) | 7% (inactive) | > 46 µM (inactive) | > 46 µM (inactive) | inactive | 0.038% (inactive) | 5.08% | 2.41% | inactive |  |  |  |  |  |  |  | 
Cn1c(=O)cnc2cnc(Oc3ccccc3)nc21 | > 11.4 µM (inactive) | 5.77% (inactive) | 10 µM (active) | 4.94% (inactive) | -3.04% (inactive) | > 9.22 µM (inactive) | > 46 µM (inactive) | inactive | 3.92% (inactive) | 18.8% | 25.3% | inactive | inactive |  |  |  |  |  |  | 
CN(C)c1ncc2ncc(=O)n(CCC#N)c2n1 | > 11.4 µM (inactive) | -12.7% (inactive) | 12.6 µM (active) | 3.55% (inactive) | -2.2% (inactive) | > 9.22 µM (inactive) | > 46 µM (inactive) | inactive | 2.4% (inactive) | 25.3% | 29.8% | inactive |  | inactive |  |  |  |  |  | 
COCCn1c(=O)c(C)nc2cnc(N3CCNCC3)nc21 | > 11.4 µM (inactive) | -21.3% (inactive) | 10 µM (active) | -18.9% (inactive) | -2.95% (inactive) | > 9.22 µM (inactive) | > 46 µM (inactive) | inactive | 1.17% (inactive) | 4.65% | 6.84% | inactive | inactive |  |  |  |  |  |  | 
Cc1cccc(CNc2ncncc2-c2cccc(C#N)c2)c1 | > 11.4 µM (inactive) | 0.377% (inactive) | 2.51 µM (active) | -8.33% (inactive) | 14.8% (inactive) | > 46 µM (inactive) | > 46 µM (inactive) | inactive | 4.89% (inactive) | 9.06% | 15.9% | inactive | inactive |  | 0.199 µM (active) | inactive | 3.98 µM (active) | inactive | inactive | 
CN(C)Cc1ccccc1-c1nc(NCc2ccccc2)c2ccccc2n1 | > 11.4 µM (inactive) | 15.5% (inactive) | 1.26 µM (active) | -17.2% (inactive) | 4.49% (inactive) | > 46 µM (inactive) |  | inactive | 5.53% (inactive) | 1.11% | 6.16% | inactive |  |  |  | inactive |  | inactive | inactive | inactive
COc1cccc(-c2nccc(-n3ccnc3)n2)c1 | > 11.4 µM (inactive) | 9.38% (inactive) | 0.0316 µM (active) | 14% (inactive) | -0.599% (inactive) | > 46 µM (inactive) | > 46 µM (inactive) | inactive | 4.69% (inactive) | 4.96% | 13.1% | inactive | inactive |  |  | inactive | 2.51 µM (active) | inactive | inactive | 
CN1CCC2(CC1)CCN(C(=O)c1cc(C(F)(F)F)cc(C(F)(F)F)c1)CC2 | > 11.4 µM (inactive) | -8.71% (inactive) | inactive | -5.98% (inactive) | -2.34% (inactive) |  | > 46 µM (inactive) | inactive | 1.93% (inactive) | -7.21% | -4.06% | inactive | inactive |  |  |  |  |  |  | 
COc1ccc2[nH]cc(CCNc3cc(-c4ccccc4C(F)(F)F)ncn3)c2c1 | > 11.4 µM (inactive) | -26.7% (inactive) | 10 µM (active) | 14% (inactive) | 0.643% (inactive) | > 46 µM (inactive) | > 46 µM (inactive) | inactive | 6.48% (inactive) | -3.31% | 0.275% | inactive | inactive |  | 5.01 µM (active) | inactive |  | inactive | inactive | 
COc1ncc2ncc(=O)n(Cc3cccs3)c2n1 | > 11.4 µM (inactive) | 1.19% (inactive) | 10 µM (active) | -2.85% (inactive) | -3.48% (inactive) | > 9.22 µM (inactive) | > 46 µM (inactive) | inactive | 4.1% (inactive) | 9.65% | 19.6% | inactive |  |  |  | inactive |  |  |  | 
COc1ncc2nc(-c3cc(F)cc(F)c3)c(=O)n(CCC#N)c2n1 | > 11.4 µM (inactive) | 2.61% (inactive) | 6.31 µM (active) | -5.52% (inactive) | -7.47% (inactive) | > 9.22 µM (inactive) | > 46 µM (inactive) | inactive | 5.74% (inactive) | 17.3% | 25.6% | inactive | inactive |  |  | inactive |  |  |  | 
COc1ccc(-n2c(=O)cnc3cnc(Oc4ccccc4)nc32)cc1 | > 11.4 µM (inactive) | -8.13% (inactive) | 15.8 µM (active) | 2.58% (inactive) | -13.1% (inactive) | > 9.22 µM (inactive) | > 46 µM (inactive) | inactive | 1.98% (inactive) | 3.82% | 6.57% | inactive | inactive |  |  | inactive |  |  |  | 
COc1ccc(Oc2ncc3nc(-c4ccc(OC)cc4)c(=O)n(Cc4cccs4)c3n2)cc1 | > 11.4 µM (inactive) | -28.2% (inactive) | 15.8 µM (active) | 2.5% (inactive) | 8.59% (inactive) | > 9.22 µM (inactive) | > 46 µM (inactive) |  | 6.95% (inactive) | 13.2% | 21.9% | inactive | inactive |  |  | inactive |  |  |  | 
